# Measurements as given in ChEMBL document CHEMBL1201862, “PubChem BioAssay data set” (2004).
# Screen size: about 400,000 compounds; about 2,100 (0.53%) were called active. Roughly 14% stayed inconclusive and do not appear here. How the calls were made is not given here. Only a selection was taken, and actives are over-represented in it overall.
# Biological target: Ataxin-2 (Homo sapiens) (UniProt Q99700)
# Assay: qHTS for Inhibitors of ATXN expression.
# Format: functional
# Chain of Ataxin-2 (Homo sapiens) (Q99700 whole entry): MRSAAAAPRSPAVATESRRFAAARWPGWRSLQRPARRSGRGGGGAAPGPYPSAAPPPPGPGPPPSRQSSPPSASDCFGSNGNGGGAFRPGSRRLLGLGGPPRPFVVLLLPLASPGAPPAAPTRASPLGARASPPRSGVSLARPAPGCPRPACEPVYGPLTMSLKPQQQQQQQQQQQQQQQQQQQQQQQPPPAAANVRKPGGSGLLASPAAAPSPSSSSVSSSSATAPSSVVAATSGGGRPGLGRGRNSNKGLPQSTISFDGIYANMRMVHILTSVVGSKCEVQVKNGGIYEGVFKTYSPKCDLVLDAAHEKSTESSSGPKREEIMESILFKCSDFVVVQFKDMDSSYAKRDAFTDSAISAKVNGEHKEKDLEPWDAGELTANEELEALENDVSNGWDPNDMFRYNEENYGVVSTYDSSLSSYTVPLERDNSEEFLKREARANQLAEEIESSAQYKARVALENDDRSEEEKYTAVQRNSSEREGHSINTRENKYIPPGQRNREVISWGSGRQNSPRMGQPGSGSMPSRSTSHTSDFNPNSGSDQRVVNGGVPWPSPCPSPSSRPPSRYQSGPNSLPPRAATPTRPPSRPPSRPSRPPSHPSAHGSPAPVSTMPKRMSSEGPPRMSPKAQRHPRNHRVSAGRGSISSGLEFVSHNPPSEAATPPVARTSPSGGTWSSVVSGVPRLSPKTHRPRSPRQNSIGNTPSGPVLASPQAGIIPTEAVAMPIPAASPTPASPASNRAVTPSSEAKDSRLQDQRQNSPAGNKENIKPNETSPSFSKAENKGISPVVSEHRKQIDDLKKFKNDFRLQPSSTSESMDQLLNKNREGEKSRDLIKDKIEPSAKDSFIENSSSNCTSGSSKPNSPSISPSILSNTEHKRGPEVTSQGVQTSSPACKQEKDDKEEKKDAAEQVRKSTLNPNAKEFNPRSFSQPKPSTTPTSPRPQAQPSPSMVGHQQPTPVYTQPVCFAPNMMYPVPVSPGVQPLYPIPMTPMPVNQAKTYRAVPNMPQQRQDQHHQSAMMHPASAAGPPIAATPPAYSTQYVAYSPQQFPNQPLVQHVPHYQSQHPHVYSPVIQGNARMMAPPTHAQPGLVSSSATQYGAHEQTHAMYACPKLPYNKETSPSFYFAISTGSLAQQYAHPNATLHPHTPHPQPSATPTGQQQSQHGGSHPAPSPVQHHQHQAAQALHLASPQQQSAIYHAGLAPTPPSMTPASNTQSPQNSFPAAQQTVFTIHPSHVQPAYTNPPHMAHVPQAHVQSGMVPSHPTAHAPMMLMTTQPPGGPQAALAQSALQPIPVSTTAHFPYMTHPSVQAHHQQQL
row,SMILES,Potency
1,COC(=O)C=C1CCC2C3CCC4=CC(=O)C(Br)CC4(C)C3C(=O)CC12C (stereo not drawn),31.6 µM (active)
2,O=C(CN1C(=O)NC2(CCCCC2)C1=O)Oc1ccc2ccc(=O)oc2c1,inactive
3,CN(C)CCNC(=O)c1cccc(-c2cnc3c(NC=O)cc(-c4ccc(F)cc4)cn23)c1,35.5 µM (active)
4,Cc1ccc(Nc2nc(-c3ccccc3)cs2)nc1,inactive
5,N#Cc1c(C(F)(F)F)cc(-c2ccco2)nc1SCc1ccncc1,inactive
6,O=C(CC1C(=O)NCCN1C(=O)Nc1ccccc1)Nc1ccc(F)cc1 (stereo not drawn),inactive
7,CCN1CCc2c(sc(NC(=O)c3ccc(S(=O)(=O)N4CCCC(C)C4)cc3)c2C(=O)OC)C1 (stereo not drawn),inactive
8,N#C/C(=C\c1ccncc1)c1nc2c(s1)CCCC2,inactive
9,CC(=O)Nc1ccc(NC(=O)CSc2ccc3nnc(CCNC(=O)c4ccccc4)n3n2)cc1,inactive
10,Cc1ccc(C2CC(c3cccs3)=NN2C(=O)CCl)cc1 (stereo not drawn),25.1 µM (active)
11,O=C(CSc1nc(-c2ccccc2)[nH]c1-c1ccccc1)Nc1ccc2c(c1)OCCO2,39.8 µM (active)
12,O=C(Cn1ncc(Cl)c(Cl)c1=O)NCC1CCCCC1,31.6 µM (active)
13,N#CC1(Nc2cccc(Br)c2)C(=O)Nc2ccccc21 (stereo not drawn),inactive
14,CNC(=O)/C(C#N)=C/c1c(N2CCN(c3cccc(Cl)c3)CC2)nc2c(C)cccn2c1=O,inactive
15,CCOC(=O)N1CCN(Cc2nc3ccc([N+](=O)[O-])cc3c(=O)n2-c2cccc(OC)c2)CC1,inactive
16,OC1=C2C(=Nc3ccccc3SC2c2ccc(C(F)(F)F)cc2)c2ccccc21 (stereo not drawn),31.6 µM (active)
17,Cc1c(C(=O)/C=C/N(C)C)nnn1-c1ccc(Cl)cc1C#N,inactive
18,Cc1c(C)c2cc(Cl)c(O)c(CN3CCCC(C)C3)c2oc1=O (stereo not drawn),inactive
19,O=C(Cc1cccs1)N1CCN(S(=O)(=O)c2ccc(Cl)c(C(F)(F)F)c2)CC1,inactive
20,NC(=S)N/N=C1\CCOc2ccc(Cl)cc21,22.4 µM (active)
21,CC1CN(CCOCCSc2ccc(Cl)cc2)CC(C)O1 (stereo not drawn),inactive
22,CCOc1ccccc1Oc1c[nH]nc1-c1ccc(OCC(=O)NN)cc1O,inactive
23,Cc1cccn2cc(-c3cc4ccccc4oc3=O)nc12,inactive

row,SMILES,Potency
1,CCCCC1CCC(C(=O)OC(C)C(=O)Nc2ccc(NC(C)=O)cc2)CC1 (stereo not drawn),inactive
2,O=C(CCl)Nc1cccc2ncccc12,31.6 µM (active)
3,O=C(N/N=C/c1cc(Cl)cc([N+](=O)[O-])c1O)c1ccccc1NS(=O)(=O)c1cccs1,inactive
4,CCOC(=O)c1ccc(-c2ccc(/C=C(\C#N)C(=O)NCC3CCCO3)o2)cc1 (stereo not drawn),inactive
5,COC(=O)c1sc2nc3c(c(-c4cccs4)c2c1N)CCCC3,inactive
6,CCOC(O)=C(C(C)=N)C1CC(=O)NC1=O (stereo not drawn),inactive
7,COc1cccc(OC)c1C(=O)Nc1ccccc1Sc1ccccc1,inactive
8,Cc1cccc(OCC(O)Cn2ccnc2C)c1 (stereo not drawn),inactive
9,CC(=O)Oc1c(-c2ccc(Br)o2)oc2ccccc2c1=O,inactive
10,COc1ccc(CC(=O)Nc2sc3c(c2C(=O)Nc2cccc(Cl)c2)CCCCC3)cc1,28.2 µM (active)
11,Cc1cc(C(=O)CCl)c(C)n1-c1cccc(S(=O)(=O)N2CCOCC2)c1,21.2 µM (active)
12,CCN(CC)c1ccc2cc(C(N)=O)/c(=N\NC(=O)c3ccncc3)oc2c1,inactive
13,CC(C)C[C@@H](CN1CCC[C@@H]1CN1C(=O)C(=O)NC[C@@H]1Cc1ccccc1)N1C[C@H](Cc2ccc(O)cc2)N(CC2CCCCCC2)C(=O)C1=O,28.2 µM (active)
14,Cn1c(-c2cc3ccc(OC(=O)C(C)(C)C)cc3oc2=O)nc2ccccc21,inactive
15,Cc1ccc(Cl)c(NC(=O)CSc2nnc(O)n2C2CC2)c1Cl,inactive
16,COCCCNC(=O)c1c(N)n(-c2ccccc2)c2nc3ccccc3nc12,inactive
17,Cc1csc(NC(=O)c2c(-c3ccccc3)noc2C)n1,inactive
18,Oc1c(Cl)cc(Cl)cc1/C=N/c1nc[nH]n1,inactive
19,Cc1c(O)ccc2c(CN3CCN(CCO)CC3)cc(=O)oc12,inactive
20,CC(=O)Nc1ccc(N2C(=O)c3cccc4c(O)ccc(c34)C2=O)cc1,inactive
21,Cc1noc(/C=C/Nc2ccc(F)cc2F)c1[N+](=O)[O-],inactive
22,COCCCn1c(=N)c(C(=O)NC2CCCCC2)cc2c(=O)n3ccccc3nc21,inactive
23,Cc1cccc(NC(=O)c2nc(S(=O)(=O)Cc3ccccc3)ncc2Cl)c1,35.5 µM (active)

row,SMILES,Potency
1,COc1ccc(CNC(=O)C[S+]([O-])Cc2nc(-c3ccc(C)cc3)oc2C)cc1 (stereo not drawn),inactive
2,c1ccc(C2=NN=C(c3ccncc3)c3ccc4ccccc4c3N2)cc1,inactive
3,CC(=O)Nc1cccc(-c2ccnc3c2CC(C(=O)Nc2ccc(F)c(Cl)c2)O3)c1 (stereo not drawn),22.4 µM (active)
4,COc1ccc2noc3c2c1C(=O)c1ccccc1-3,39.8 µM (active)
5,CCc1ccccc1N1C(=O)[C@@H]2Cc3ccccc3CN2C1=O,inactive
6,CCOC(=O)COc1ccccc1/C=C\[N+](=O)[O-],6.31 µM (active)
7,COCCCn1c(C(=O)N2CCOCC2)cc2c(=O)n3ccccc3nc21,inactive
8,COc1ccc(CN(C)C(S)=Nc2ccc(Cl)cc2)cc1,inactive
9,COc1ccc(/C=N/NC(=O)c2ccncc2)cc1CN1CCOCC1,inactive
10,Cc1ccc(N(CCC#N)C(=O)CCl)cc1C,35.5 µM (active)
11,CCN(C(=O)COC(=O)/C=C/c1ccc2c(c1)OCO2)c1c(N)n(Cc2ccccc2)c(=O)[nH]c1=O,inactive
12,CC(C)C(OC(=O)CN1C(=O)COc2ccccc21)C(=O)NC1CCCCC1 (stereo not drawn),inactive
13,Cc1ccc2nc(-c3ccncc3)c(NC3CCCCC3)n2c1,inactive
14,Cc1cc(NC(=O)CSc2cn(C)c3ccccc23)no1,inactive
15,O=C(c1ccc2nc(-c3ccccc3)c(-c3ccccc3)nc2c1)N1CCCCC1,inactive
16,COc1cc(/C=C2\CC/C(=C\c3cc(OC)c(O)c(OC)c3)C2=O)cc(OC)c1O,28.2 µM (active)
17,O=C1NC(Cc2ccc(O)cc2)c2nc3cc(F)c(F)cc3c(=O)n2-c2cc3ccccc3cc21 (stereo not drawn),35.5 µM (active)
18,COC(=O)c1c(N=C(S)NNC(=O)c2ccc(Cl)s2)sc(C(=O)N(C)C)c1C,39.8 µM (active)
19,CCCc1nn(C)c(C(=O)Nc2cccc(CC)c2)c1Cl,inactive
20,Cc1ccc(-c2cc(-c3ccco3)c(C#N)c(O)n2)cc1,inactive
21,COc1ccc(CC(=O)Nc2nn(C)c3nc4c(C)cccc4cc23)cc1,inactive
22,COc1ccc2cc(-c3cc(C(=O)OCC(=O)NC4CCS(=O)(=O)C4)c4ccccc4n3)ccc2c1 (stereo not drawn),inactive
